HttQ103 aggreg = reduces HttQ103-GFP aggregates in PC12 cells; hit rate 1.1% among 220,000; Potency, µM (highest dose often 46.1 µM), for inactives: top-dose activity change, negative = inhibition, actives largely listed as inhibitors; PC12 HttQ103-GFP aggregates, Acumen cytometry, 40 h; also: % is scaled to controls: 0 for no effect and ±100 for the full control effect; nearly all actives have a fitted effect of over 60% in size
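Compounds (qHTS titration) were added to PC12 cells expressing an ecdysone-driven HTT exon 1 Q103–GFP fusion after induction with 100 nM tebufenozide. Aggregate formation was measured as GFP objects in cell lysates.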
KinaseGlo FLuc = Kinase-Glo luciferase inhibition (counter-screen). Q27757. hit rate 0.28% among 200,000. Kinase-Glo luciferase, ATP luminescence, 8 min. Potency, µM (series often up to 38.3 µM), for inactives: at the highest dose activity change, negative = inhibition, usual class: inhibitors. AID 1379; also: % is scaled to controls: 0 for no effect and ±100 for the full control effect; nearly all actives have a fitted effect of over 60% in size
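Luminescence was the read-out, taken after 8-minute incubation at ambient temperature. Luciferase turned over luciferin with 10 uM ATP in imidazole pH 7.2 buffer containing KCl, MgCl2, Tween 20 and BSA.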
HPGD block = inhibitors of human 15-hydroxyprostaglandin dehydrogenase (HPGD) | hit rate 4.3% among 150,000 | Potency, µM, without a hit: at the top dose activity change, negative = inhibition, usual class: inhibitors | P15428 | purified HPGD, NADH fluorescence kinetic, PGE2 substrate; active = well fitted inhibition curve with a large enough effect, not every such curve was filed as active; inconclusive = small, poorly fitted or top-dose-only effect, or another doubt; inactive = no such curve, though single readings can be large or run the other way; also: % is scaled to controls: 0 for no effect and ±100 for the full control effect
Target sequence (P15428 whole entry, looked up): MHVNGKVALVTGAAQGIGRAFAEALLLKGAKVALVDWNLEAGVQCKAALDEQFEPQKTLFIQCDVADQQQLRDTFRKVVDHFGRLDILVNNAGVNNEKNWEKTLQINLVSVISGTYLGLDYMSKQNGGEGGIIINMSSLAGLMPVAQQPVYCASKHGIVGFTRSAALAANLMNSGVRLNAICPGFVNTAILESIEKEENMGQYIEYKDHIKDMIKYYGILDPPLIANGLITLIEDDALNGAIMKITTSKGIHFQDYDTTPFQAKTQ
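20 nM HPGD preincubated 15 min at room temperature with compound in 50 mM Tris-HCl pH 8, 0.01% Tween 20. Started with 1 mM NAD+ and 30 uM prostaglandin E2; NADH fluorescence (360/450 nm) read 5 times over 30-s intervals, last minus first.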
HTT cytoprotect = Huntington cell model cytoprotection by ATP luminescence; Potency, µM (titrated, usually from 56.4 µM), for inactives: cytoprotection (ATP increase), hits mostly activators; PC12 HTT-Q103 induced, cytoprotection, ATP luminescence, 40 h; hit rate 0.14% among 230,000; also: % of control where 0% means no effect; nearly all actives have a fitted effect of over 45% in size
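Huntington model: PC12 line, ecdysone-inducible HTTQ103 exon1–GFP, tebufenozide 100 nM. Test articles in a dose series. Endpoint luminescence from cellular ATP.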
LMNA splice mod = changes lamin A minigene splicing in HeLa cells; hit rate 0.01% among 200,000; AID 1487; HeLa LMNA splicing GFP/RFP minigene ratio, 48 h; Potency, µM (series often up to 46.1 µM), for inactives: at the top dose ratio change, negative = inhibition, hits mostly inhibitors; active = well fitted inhibition curve with a large enough effect in the signal ratio, with a control signal flat, not every such curve was filed as active; inconclusive = small, poorly fitted or top-dose-only effect, or effect the other way, or a change in a side signal; the % refers to the signal ratio; also: % is scaled to controls: 0 for no effect and ±100 for the full control effect
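Read-out is the ratio of GFP to DsRed2 object intensity, acquired by 488 nm laser-scanning cytometry on HeLa lamin A-EGFP minigene reporter cells. Compound incubation 48 hrs at 37 °C in Opti-MEM with 2% FBS; DMSO 0.5% final.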
ALDH1A1 inh = inhibitors of human aldehyde dehydrogenase 1A1; Potency, µM (doses to about 75.3 µM), for inactives: at the top dose activity, negative = inhibition, most hits filed as inhibitors; AID 1030; P00352; Purified ALDH1A1, NADH fluorescence, propionaldehyde substrate; hit rate 7.3% among 220,000; active = well fitted inhibition curve with a large enough effect, not every such curve was filed as active; inconclusive = small, poorly fitted or top-dose-only effect, or another doubt; inactive = no such curve, though single readings can be large or run the other way;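 also: plate controls were no enzyme wells and a reference inhibitor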
Target sequence (P00352 whole entry, looked up): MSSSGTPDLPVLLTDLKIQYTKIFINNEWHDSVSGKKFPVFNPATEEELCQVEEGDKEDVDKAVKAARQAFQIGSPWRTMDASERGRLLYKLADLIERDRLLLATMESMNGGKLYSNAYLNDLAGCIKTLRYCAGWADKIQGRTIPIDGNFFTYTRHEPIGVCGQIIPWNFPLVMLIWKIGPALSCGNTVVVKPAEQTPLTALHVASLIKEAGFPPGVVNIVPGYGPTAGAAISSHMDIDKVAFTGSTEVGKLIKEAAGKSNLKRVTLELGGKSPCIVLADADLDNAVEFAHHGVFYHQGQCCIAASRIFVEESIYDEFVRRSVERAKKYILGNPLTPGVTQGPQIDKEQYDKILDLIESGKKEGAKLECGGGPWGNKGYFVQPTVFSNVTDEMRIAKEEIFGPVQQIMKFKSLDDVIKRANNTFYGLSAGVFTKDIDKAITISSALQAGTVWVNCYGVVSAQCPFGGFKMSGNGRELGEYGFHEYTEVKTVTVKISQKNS
Active calls of the source: *; [ ] = dose if it differs, or a comment. A selection: hits, their analogues and other compounds. The true share with any hit is near 9%. Unless noted, calls follow the shape of the dose curve; as a rule, active = well fitted curve in the direction sought with a large enough effect; inconclusive = small, poorly fitted or top-dose-only effect, or another doubt; inactive = no such curve, though single readings can be large; an effect the other way counts as inactive or inconclusive. Potency is read from the fitted curve at half-maximal effect.

Screening O=c1c(CN2CCN(Cc3ccccc3)CC2)coc2ccc(Cl)cc12 returned HttQ103 aggreg 7%, KinaseGlo FLuc 0%, HPGD block -8%, HTT cytoprotect -11%[10 µM], LMNA splice mod 6% and ALDH1A1 inh 8.9µM*.
For O=C(O)C1C2C=CC(C2)C1C(=O)NCc1ccccn1 (stereo not given) the results were HttQ103 aggreg -27%, KinaseGlo FLuc 14%, HPGD block -8%, HTT cytoprotect -3%, LMNA splice mod 2% and ALDH1A1 inh -1%.
CCOC(=O)c1c(NC(=S)Nc2ccc(Cl)cc2)sc(C)c1C was read as HttQ103 aggreg 3%, KinaseGlo FLuc 19%, HPGD block -6%, HTT cytoprotect 9%, LMNA splice mod -1% and ALDH1A1 inh -4%.
`Cc1ccc(CC(=O)NCC(c2ccco2)N(C)C)cc1C` (stereo not given) gave HttQ103 aggreg -17%, KinaseGlo FLuc -1%, HTT cytoprotect -34%, LMNA splice mod -1%[46 µM] and ALDH1A1 inh -6%.
`COc1ccc(-c2cc(C(F)(F)F)n3nc(C(=O)N4CCCC4)cc3n2)cc1` gave HttQ103 aggreg 7%, KinaseGlo FLuc 0%, HPGD block inconclusive, HTT cytoprotect -23%, LMNA splice mod -2% and ALDH1A1 inh inconclusive.
CN(C)S(=O)(=O)N(CC(=O)Nc1ccc2ccccc2c1)c1ccccc1 was read as HttQ103 aggreg inconclusive, KinaseGlo FLuc 1%, HPGD block -19%, HTT cytoprotect 5.6µM*, LMNA splice mod -16% and ALDH1A1 inh -2%.
For COc1ccc([N+](=O)[O-])cc1COc1cc(C)cc2oc(=O)cc(-c3ccccc3)c12 the results were HttQ103 aggreg 11%, KinaseGlo FLuc 0%, HPGD block -23%, HTT cytoprotect -43%, LMNA splice mod inconclusive and ALDH1A1 inh 2µM*.
Screening COc1ccc(S(=O)(=O)N2CCCC(C(=O)NCCC3=CCCCC3)C2)cc1 (stereo not given) returned HttQ103 aggreg inconclusive, KinaseGlo FLuc -8%, HPGD block -7%, HTT cytoprotect 35%[10 µM], LMNA splice mod -12% and ALDH1A1 inh 6%.
Screening CC1=NN(c2ccccc2)C(=O)/C1=C/N(C)C returned HttQ103 aggreg -9%[9.22 µM] and HTT cytoprotect -4%[10 µM].
Screening Nc1nonc1-n1nnc(C(=O)N/N=C/c2ccccc2)c1CSc1ccccc1 returned HttQ103 aggreg -16%[9.22 µM] and HTT cytoprotect 0%[10 µM].
C=CCSC1=C(C#N)C(c2ccc(C(C)C)cc2)CC(=O)N1 (stereo not given) was read as HttQ103 aggreg 1%, KinaseGlo FLuc 16%, HPGD block -14%, HTT cytoprotect -1%, LMNA splice mod -6% and ALDH1A1 inh 28µM*.
For CC(C)COC(=O)/C(C#N)=C/c1c[nH]c2ccccc12 the results were HttQ103 aggreg -8%, KinaseGlo FLuc 0%, HPGD block -7%, HTT cytoprotect 4%[10 µM], LMNA splice mod -1% and ALDH1A1 inh inconclusive.
For CCN(CC)C(=O)c1cc(Cl)ccn1 the results were HttQ103 aggreg -3%, KinaseGlo FLuc 0%, HTT cytoprotect -8% and ALDH1A1 inh 32µM*.
For COc1ccc(C(=O)OCCN2CCCCC2)cc1 the results were HttQ103 aggreg 5%, KinaseGlo FLuc -1%, HTT cytoprotect 6%, LMNA splice mod 17%[46 µM] and ALDH1A1 inh 4%.
CC(=O)N1CCN(c2ccc(NCc3ccc(C)cc3)cc2)CC1 was read as HttQ103 aggreg 22%, KinaseGlo FLuc -7%, HPGD block 0%, HTT cytoprotect -17%[10 µM], LMNA splice mod inconclusive and ALDH1A1 inh inconclusive.
For CCC(=O)Nc1nc2nc(-c3ccccc3)cc(-c3ccccc3)n2n1 the results were HttQ103 aggreg 19%, KinaseGlo FLuc 0%, HPGD block inconclusive, HTT cytoprotect -5%, LMNA splice mod 4% and ALDH1A1 inh inconclusive.
`COC(=O)C1=C(C)N=C2SCCC(=O)N2C1c1ccc(OC(=O)c2ccco2)cc1` (stereo not given) gave HttQ103 aggreg 4%, KinaseGlo FLuc 2%, HPGD block -19%, HTT cytoprotect 14%[10 µM], LMNA splice mod 6% and ALDH1A1 inh -6%.
`Cc1ccc(CSc2nnc(-c3ccco3)o2)cc1` gave HttQ103 aggreg -1%, KinaseGlo FLuc -3%, HPGD block 25µM*, HTT cytoprotect -33%, LMNA splice mod 19% and ALDH1A1 inh -8%.
For O=C(C1CCN(S(=O)(=O)N2CCCCC2)CC1)N1CCCCC1 the results were HttQ103 aggreg 5%, KinaseGlo FLuc -2%, HPGD block 20µM*, LMNA splice mod 5% and ALDH1A1 inh inconclusive.
`CC1(C)CC(=O)C2=C(C1)Nc1ccccc1S2` gave HttQ103 aggreg 3%[9.22 µM] and HTT cytoprotect 4%[10 µM].
For O=C(NNc1nc2ccc(F)cc2s1)c1cccc(F)c1 the results were HttQ103 aggreg 13µM*, KinaseGlo FLuc 3% and ALDH1A1 inh -7%.
For COc1ccccc1CNc1ncncc1-c1ccc(N(C)C)cc1 the results were KinaseGlo FLuc -1%, HPGD block inconclusive, HTT cytoprotect -4%, LMNA splice mod inconclusive and ALDH1A1 inh inconclusive.
Screening COc1ccc2oc3cc(C)[n+]([O-])c(-c4ccc(Br)cc4)c3c2c1 returned HttQ103 aggreg -30%, KinaseGlo FLuc -2%, HPGD block -12%, HTT cytoprotect 35%[10 µM], LMNA splice mod inconclusive and ALDH1A1 inh 2%.
`CCCC/S(CC1CC1(Cl)Cl)=N\S(=O)(=O)c1ccc(C)cc1` (stereo not given) gave HttQ103 aggreg 11%, KinaseGlo FLuc -3%, HPGD block -6%, HTT cytoprotect -12%, LMNA splice mod -14% and ALDH1A1 inh inconclusive.
For CC1(C)CC(=S)Nc2ccccc2S1 the results were HttQ103 aggreg 16%, KinaseGlo FLuc 2%, HPGD block 16µM*, HTT cytoprotect 15%[10 µM], LMNA splice mod -1% and ALDH1A1 inh 10µM*.
`Cc1ccc(-c2ccc(NC(=O)C3C4C=CC(C4)C3C(=O)O)cc2)o1` (stereo not given) gave HttQ103 aggreg -15%, KinaseGlo FLuc 1%, HPGD block 20µM*, HTT cytoprotect -16%, LMNA splice mod 2% and ALDH1A1 inh inconclusive.
CCOC(=O)C1CCCN(Cc2cc(Br)ccc2OC)C1 (stereo not given) was read as HttQ103 aggreg -10%, KinaseGlo FLuc 0%, HPGD block -3%, HTT cytoprotect -9%[10 µM], LMNA splice mod -3% and ALDH1A1 inh 10µM*.
`O=C(OC1CCOC1=O)c1cccc(S(=O)(=O)N2CCc3ccccc3C2)c1` (stereo not given) gave HttQ103 aggreg -11%, KinaseGlo FLuc 11%, HTT cytoprotect -29%, LMNA splice mod 3%[46 µM] and ALDH1A1 inh 13µM*.

Compound activity (PubChem)
